Laboratory results published in the OligoGym collection.

Target: NAGPA
Assay: pooled miR-30 sensor sort-seq; sequence = guide strand
Conditions: shRNA
Note: reference of the scale not given here.

Sequence | sensor-assay potency score (higher = more potent)
TCGTTGATGTAGATGCTTCCAT | -0.346
TGTCTCGTCACACTCTGTGGCT | -0.832
TTGAGCACAAAGGTGGCAGAGC | -0.854
TAGGGCAGTAGCAAGTCGTCGT | 0.274
TTCCTCTCTGCTCTGGACAGGA | -0.227
TTGATGTAGATGCTTCCATTAC | -1.88
TGTGTCTCGTCACACTCTGTGG | -1.05
AAGCCGAATAGTGCAAGCCGGA | -1.15

Target: NAGS
Assay: as above
Conditions: shRNA

Sequence | sensor-assay potency score (higher = more potent)
TCACTGTGTTTGAAGTACCAGG | -0.966
TTGCACACCAGGTCCAGGTCGG | -0.37
TGTAGCTTTAGAGTGAGTCGAG | 0.177
TTGATGGGGTTGGTGACCCGGG | -1.22
TTACTCAGGACCTTATGACTGC | -0.0355
TCTACCAGCACCTTGCAGCTCT | 0.351
TTGACCAGGTCCACTAGACGGC | -0.973
TTTAGAGTGAGTCGAGTTGGGG | -0.776
TTGAGGAAGATGATTTTGGTGG | -0.197
TTATTGAGGAAGATGATTTTGG | -0.526
TTAGAGTGAGTCGAGTTGGGGT | -0.187
TAGTCGTCCCTGAGCTTCTTGC | -1.38

Target: NAP1L5
Assay: as above
Conditions: shRNA

Sequence | sensor-assay potency score (higher = more potent)
TTATAGATGTCATTATACTTTT | -1.32
TCTATCTTATCGCATCGCTTCT | -0.911
TTTTTGAGGGCCAGGACTCGGC | -1.25
TTGAGGGCCAGGACTCGGCATT | -1.45
TCTTATCGCATCGCTTCTGCAG | -1
TTGGATCTTGGCGAGTAGGGGC | -0.336
TATCTTATCGCATCGCTTCTGC | 0.0139
TTGGCTTCTATCTTATCGCATC | -1.13
TATACTTTTTTTCCAGAGCCTG | -1
ATACTTTTTTTCCAGAGCCTGA | -1.24
TTCTATCTTATCGCATCGCTTC | -0.589

Target: NARF
Assay: as above
Conditions: shRNA

Sequence | sensor-assay potency score (higher = more potent)
TTATTTGAGCAATTTCACCTGA | 0.612
TTTAGCAGCAAAATAAGGCAAA | -0.927
ATCCTCGTTGAACAGCTCCTTG | -0.97
TGGTGCAATCTTGTCTCGCTGT | -0.584
TTGTTTTCTTACTACATTCCTT | -0.477
TATTTGAGCAATTTCACCTGAT | 0.609
TGAGGTATCACATTTCTTGTTA | -0.0479
AAATCCGCAGCTATCGTCGTAT | -0.245
TTCTTTTTGACTCTCCAGGATA | -1.07
